# From PubChem
# Shown are actives, neighbours in structure and some others; about 2.9% of the full set was active somewhere.
# PAFAH1B3 inh: PAFAH1B3 (human) inhibition | Q15102 | recombinant PAFAH1B3, FP-rhodamine probe, fluorescence polarization | inhibition, % at 3.39 µM | 0.28% of 340,000 active | AID 492972;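 active means inhibition above the screen-wide average of all tested compounds plus 3 SD, cut at about 25% in these data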;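 further: 0% = enzyme with DMSO only and 100% = wells lacking PAFAH1B3 protein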
# Target sequence (Q15102 whole entry, looked up): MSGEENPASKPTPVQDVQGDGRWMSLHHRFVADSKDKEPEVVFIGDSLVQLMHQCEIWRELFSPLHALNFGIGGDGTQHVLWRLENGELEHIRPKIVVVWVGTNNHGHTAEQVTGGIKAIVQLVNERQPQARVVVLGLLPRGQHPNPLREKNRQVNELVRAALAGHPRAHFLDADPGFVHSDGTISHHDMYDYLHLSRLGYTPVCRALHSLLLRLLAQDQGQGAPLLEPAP
# pPAFAH FP inh: inhibitors of human plasma PAF acetylhydrolase (pPAFAH); recombinant pPAFAH, FP-rhodamine probe fluorescence polarization; 1.5% of 330,000 active; Q13093; AID 463082; inhibition, % at 3.39 µM;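 active means inhibition above the mean inhibition across the screen plus 3 SD, cut at about 25% in these data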;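 further: inhibitors block binding of the rhodamine activity-based probe so polarization drops; 0% = enzyme with DMSO and 100% = wells lacking pPAFAH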
# PME-1 primary: blocks human protein phosphatase methylesterase 1; inhibition, % at 5.9 µM; recombinant PME-1, FP-Rh probe fluorescence polarization; Q9Y570; 0.53% of 320,000 active;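 active means inhibition above the campaign mean of all compounds plus 3 SD, cut at about 26% in these data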;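 further: competitive labeling of PME-1 active site by serine hydrolase directed probe; 0% = PME-1 with DMSO and 100% = wells lacking PME-1 enzyme; inhibitors block probe labeling so polarization falls and inhibition rises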
# PAFAH1B2 inh: inhibitors of human PAFAH1B2 | P68402 | recombinant PAFAH1B2, FP-rhodamine activity probe, fluorescence polarization | inhibition, % at 3.39 µM | 1.2% of 340,000 active | AID 492953;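 active means inhibition above the mean of all tested compounds plus 3 SD, cut at about 24% in these data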;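 further: 0% = enzyme with DMSO and 100% = wells lacking PAFAH1B2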
# Target sequence (P68402 whole entry, looked up): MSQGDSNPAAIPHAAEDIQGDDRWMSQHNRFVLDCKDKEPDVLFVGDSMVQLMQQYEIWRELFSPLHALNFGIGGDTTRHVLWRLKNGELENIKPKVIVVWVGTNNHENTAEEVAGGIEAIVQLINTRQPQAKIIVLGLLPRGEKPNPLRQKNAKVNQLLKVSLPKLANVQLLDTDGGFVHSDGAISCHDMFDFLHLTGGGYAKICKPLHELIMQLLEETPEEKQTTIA
# Fam108B counter: Fam108B inhibition, counter-screen for RBBP9 inhibitors. recombinant Fam108B, FP-Rh probe fluorescence polarization. inhibition, % at 9.51 µM. 0.33% of 300,000 active. AID 1947;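 active means inhibition above the screen mean inhibition plus 3 SD, computed separately per campaign, cut at about 18% in these data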;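 further: inhibitors lower polarization as less probe binds the enzyme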
# PAFAH2 inh: PAFAH2 (human) inhibition | Q99487 | recombinant PAFAH2, FP-rhodamine activity probe, fluorescence polarization | inhibition, % at 3.39 µM | 0.99% of 340,000 active;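 active means inhibition above the mean over all tested compounds plus 3 SD, cut at about 30% in these data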;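 further: inhibitors block probe labeling of enzyme so polarization drops; 0% = enzyme with DMSO and 100% = wells lacking PAFAH2 protein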
# * = called active by the depositor; nt = not tested or not shown.
SMILES,PAFAH1B3 inh,pPAFAH FP inh,PME-1 primary,PAFAH1B2 inh,Fam108B counter,PAFAH2 inh
CCOC(=O)C(=CNc1nc(-c2ccc3ccccc3c2)cs1)C(=O)OCC,6,1,-17,-3,-8,-6
COc1cc(/C=C/c2ccc3c(Br)cc(Br)c(O)c3n2)ccc1O,22,34*,23,6,4,6
N#CC1=C(N)Oc2c(ccc3cccnc23)C1c1ccccc1 (stereo not given),13,12,9,2,5,3
CSc1ccc(Cl)c(C(=O)OCC(=O)N2CCN(c3ccccc3)CC2)c1,1,nt,nt,5,nt,4
CCOc1cc(Br)cc(/C=C2\SC(=Nc3ccccc3)NC2=O)c1O,7,25*,-2,6,-1,12
COc1ccc(CN2C=C3C(=O)C(C)(OC(=O)C4CCCC4)C(=O)C=C3C=C2c2ccsc2)cc1 (stereo not given),0,19,7,0,12,0
Cc1ccc(S(=O)(=O)N2CCC(=O)N(C(COCc3cccc(C)c3)Cc3ccccc3)CC2)cc1 (stereo not given),4,2,2,13,1,4
CC[C@@]1(C(=O)OC)N[C@H](CN(C)S(=O)(=O)c2ccc(C(C)(C)C)cc2)[C@@H]2C(=O)N(C)C(=O)[C@@H]21,5,0,nt,4,nt,-3
COc1ccc(CNC(=O)COC(=O)c2ccc(C)c(S(=O)(=O)N3CCOCC3)c2)cc1,4,13,nt,2,nt,13
CC(=O)C[C@@H](O)CC(=O)[C@H]1OC(=O)CCCCCCCCc2ccccc21,4,0,nt,43*,nt,-3
CCC(=O)NC(c1ccc(Cl)cc1Cl)c1ccc2cccnc2c1O (stereo not given),14,27*,-1,0,0,6
O=C(Nc1ncc(S(=O)(=O)c2ccc([N+](=O)[O-])cc2)s1)c1cccc2ccccc12,1,7,8,-3,4,1
C/C(=N\NC(=O)c1ccc(N/N=C(\C)c2ccc(O)cc2)cc1)c1ccc(O)cc1,9,12,28*,6,16,6
COc1cc(C(c2c(C)[nH][nH]c2=O)c2c(C)[nH][nH]c2=O)ccc1OCc1ccc([N+](=O)[O-])cc1,8,11,7,26*,-4,1
Cc1ccc(S(=O)(=O)N2CCCCC2)cc1NC(=O)COC(=O)C1CC2C=CC1C2 (stereo not given),1,15,2,-2,0,25
O=C(COC(=O)CCS(=O)(=O)c1ccc(Cl)cc1)NCCc1ccc(Cl)cc1Cl,-5,3,7,26*,-1,-3
O=C(CCC1CCCCC1)Nc1cccc(C(=O)Nc2ccc(C(=O)O)cc2)c1,5,-6,-11,-2,-6,5
COc1ccc(/C=C\C(=O)CC(O)(c2ccccc2)C(F)(F)F)cc1 (stereo not given),-1,-3,-4,30*,-3,7
O=C(COC(=O)c1ccc2c(c1)C(=O)N(CCc1ccccc1)C2=O)Nc1ccc(OC(F)F)cc1,7,25*,-4,5,-3,-4
CCOC(=O)c1ccc(N2CSC3=C(C#N)C(c4ccc(OC)cc4OC)CC(=O)N3C2)cc1 (stereo not given),0,-6,2,5,2,-1
C/C(N)=C(/C#N)C(=O)COC(=O)CSc1ccccc1,-7,2,1,26*,-2,-8
C=C(C)COc1ccc2c(C)c(CCC(=O)N3C[C@H]4C[C@@H](C3)c3cccc(=O)n3C4)c(=O)oc2c1,4,25*,-1,7,0,-1
COc1ccccc1N1CCN(C(=O)CCC(=O)N2CCN(c3ccc(F)cc3)CC2)CC1,8,1,-2,7,1,6
CCc1c(C2(O)CCCCC2)[nH]c2cnccc12,4,2,0,2,nt,4
Cc1cc(=O)c2c(o1)C(=O)c1occc1C2=O,47*,nt,nt,26*,nt,38*
SMILES,PAFAH1B3 inh,pPAFAH FP inh,PME-1 primary,PAFAH1B2 inh,Fam108B counter,PAFAH2 inh
S=C1NCN(C2CCCCC2)CN1CCc1ccccc1,nt,-2,0,nt,1,nt
C[C@H]1COC(=O)[C@@H](Cc2ccc(F)cc2)CC/C=C/C[C@@H](CC(=O)N(CCO)Cc2ccccc2)C(=O)N1,4,4,nt,26*,nt,2
Cc1cccc(CN(C(=S)Nc2c(C)cccc2C)c2cccnc2)c1,15,11,7,-1,1,1
COc1ccc(/C=C2\SC(N3CCCCC3)=NC2=O)cc1OC,6,7,1,3,2,-6
Cc1nc(S/C(=C/c2ccc(-c3ccc(C(=O)O)cc3)o2)C(=O)O)n[nH]1,20,33*,-5,1,3,14
O=S(=O)(c1ccc(Br)cc1)N1CCN=C1SCc1cccnc1,4,-5,3,25*,-2,3
